Inconclusive results are not listed. Unmarked numbers belong to inactive results. Activity calls are given as the source filed them. Calls come from the whole dose curve; as a rule, active = well fitted inhibition curve with a large enough effect; inconclusive = small, poorly fitted or top-dose-only effect; inactive = flat fitted curve, though single readings scatter.
What follows are compounds tested on NIH3T3 (assay: Cytotoxic Profiling of Annotated Libraries Using Quantitative High-Throughput Screening (AID 1296008; note: nearly all actives have a fitted effect of over 60% in size)). Details: Five cell lines viability, CellTiter-Glo ATP luminescence, 48-72 h; max response: stronger effect = lower value.
Summary of the method: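 Compounds were pin-transferred onto cells and incubated 48 or 72 hr at 37 degree Celsius, 95% humidity. CellTiter-Glo was added, plates sat 10 min at room temperature, then ATP-coupled luminescence was imaged as the viability read-out.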
% is set by controls: 0 for no effect and ±100 for the full control effect; potency is the fitted concentration of half-maximal effect.

Row | Structure (SMILES) | max response [%] | Potency
1 | CC(=O)c1cc2c(cc1O)OC(C)(C)C=C2 | -4.07 | 
2 | O=C1C=CC(O)(/C=C/C(=O)OC[C@H]2O[C@@H](Oc3ccc(O)cc3)[C@H](O)[C@@H](O)[C@@H]2O)C=C1 | -0.599 | 
3 | O=C(O)CC1CCC(c2ccc(-c3ccc4nc(C(=O)NCc5ccc(OC(F)(F)F)cc5)cn4c3)cc2)CC1 (centres undefined) | -0.598 | 
4 | CC12CCC(OC3OC(CO)C(O)C(OC4OC(CO)C(O)C(O)C4O)C3O)CC1=CCC1C2CCC2(C)/C(=C3/COC(=O)C3)CCC12O (centres undefined) | -3.87 | 
5 | O=C(CN1C(=O)C2(CCCC2)NCC1c1cc(F)cc(F)c1)Nc1ccc2c(c1)CC1(C2)C(=O)Nc2ncccc21 (centres undefined) | -0.622 | 
6 | C[C@@H]1O[C@@H](O[C@H]2[C@H](O)[C@@H](O)[C@H](OC[C@H]3O[C@@H](OC(=O)[C@]45CCC(C)(C)C[C@H]4C4=CCC6[C@@]7(C)CC[C@H](O[C@@H]8OC[C@H](O)[C@H](O[C@@H]9O[C@H](CO)[C@@H](O)[C@H](O)[C@H]9O)[C@H]8O)[C@@](C)(CO)C7CC[C@@]6(C)[C@]4(C)CC5)[C@H](O)[C@@H](O)[C@@H]3O)O[C@@H]2CO)[C@H](O)[C@H](O)[C@H]1O (some centres undefined) | -6.93 | 
7 | O=C(Nc1nc2ccccc2n1CCc1ccccc1)c1ccccc1 | -1.28 | 
8 | C[C@H]1O[C@@H](O[C@H]2CC[C@@]3(C)C(CC[C@]4(C)C3CC=C3C5CC(C)(C)CC[C@]5(C(=O)O)CC[C@]34C(=O)O)C2(C)C)[C@H](O)[C@@H](O)[C@@H]1O (some centres undefined) | 3.7 | 
9 | CCc1c(-c2ccccc2)c(-c2ccccc2)nn1-c1ccccc1-c1cccc(OCC(=O)O)c1 | 0.468 | 
10 | Cc1cc(C(=O)Nc2cccc(C(=O)Nc3cccc(C(F)(F)F)c3)c2)on1 | -17 | 
11 | C[C@@H]1C(=O)O[C@H](C)[C@H]1CC(=O)[C@](C)(O)[C@H]1CC[C@@]2(O)C3=CC(=O)[C@@H]4C[C@@H](O)[C@@H](O)C[C@]4(C)C3CC[C@]12C (some centres undefined) | 1.5 | 
12 | CC/C=C\[C@H](O)[C@H](O)C1=C(C)C(=O)[C@]2(O1)C(=O)N[C@@](OC)(C(=O)c1ccccc1)[C@@H]2O | 1.26 | 
13 | CC(O)(CC(=O)O)CC(=O)OCc1ccc(O[C@@H]2O[C@H](CO)[C@@H](O)[C@H](O)[C@H]2O)cc1 (some centres undefined) | -5.49 | 
14 | COC(=O)C1=CO[C@@H](O[C@@H]2O[C@H](CO)[C@@H](O)[C@H](O)[C@H]2O)[C@H]2[C@@H]1C=C[C@@]21C=C([C@H](C)O)C(=O)O1 | 3.5 | 
15 | CC1CCC2(OC1)OC1CC3C4CC=C5CC(O)CC(O[C@@H]6OC[C@@H](O)[C@H](O)[C@H]6O)C5(C)C4CCC3(C)C1(O)C2C (some centres undefined) | -1.3 | 
16 | Cc1cc(OCc2nc(-c3ccccc3Cl)cs2)ccc1OCC(=O)O | 4.72 | 
17 | CC(C)(C)NCCCNC(=O)c1cccc(Br)c1 | 3.37 | 
18 | CN(C)C(=O)NC1CCC(CCN2CCN(c3cccc(Cl)c3Cl)CC2)CC1 (centres undefined) | -6.34 | 
19 | C[C@@H]1C(=O)O[C@H]2[C@H](O)C34[C@H]5C[C@@H](C(C)(C)C)C36[C@@H](OC(=O)[C@@H]6O)O[C@@]4(C(=O)O5)[C@@]12O (some centres undefined) | -2.5 | 
20 | CC(C)c1cccc2c(-c3ccccc3)cc(-c3ccc(-c4ccc(C(=O)O)cc4)[nH]3)nc12 | -3.94 | 

Row | Structure (SMILES) | max response [%] | Potency
21 | C=C1CCC[C@]2(C)CC[C@@H](C(=C)C(=O)O)[C@H](O)[C@@H]12 | -0.289 | 
22 | CC(C)CC(=O)OC1OC=C(CO[C@@H]2O[C@H](CO)[C@@H](O)[C@H](O)[C@H]2O)C2CC(O)C(O)(CO)C12 (some centres undefined) | -2.63 | 
23 | CC(C)=C/C=C\[C@H](C)[C@H]1CC[C@]2(C)C[C@@H]3C(C)=CC(=O)C3/C(CO)=C\C[C@@H]12 (some centres undefined) | 3.13 | 
24 | OCC1OC(Oc2cc(O)cc(/C=C/c3ccc(O)cc3)c2)C(O)C(O)C1O (centres undefined) | -0.337 | 
25 | C[C@@H]1CCN(C(=O)N2CCCC2)C[C@@H]1N(C)c1ncnc2[nH]ccc12 | -9.02 | 
26 | O=C(/C=C\n1cnc(-c2cc(C(F)(F)F)cc(C(F)(F)F)c2)n1)N1CC(F)(F)C1 |  | 1840 nM (active)
27 | C=CC(=O)Nc1cc(Nc2nccc(-c3c[nH]c4ccccc34)n2)c(OC)cc1N(C)CCN(C)C |  | 14600 nM (active)
28 | CC1(C)CC[C@]2(C(=O)O[C@@H]3O[C@H](CO)[C@@H](O)[C@H](O)[C@H]3O)CC[C@]3(C)C(=CCC4[C@@]5(C)CC[C@H](O[C@@H]6O[C@H](C(=O)O)[C@@H](O)[C@H](O)[C@H]6O)[C@@](C)(CO)C5CC[C@]43C)C2C1 (some centres undefined) | -2.22 | 
29 | C[C@H](C/C=C/C(C)(C)O)[C@H]1CC[C@@]2(C)[C@@H]3[C@@H](O[C@@H]4O[C@H](CO)[C@@H](O)[C@H](O)[C@H]4O)C=C4C(CC[C@H](O)C4(C)C)[C@]3(C=O)CC[C@]12C (some centres undefined) | 3.81 | 
30 | C=CC1(C)CC(OC(=O)/C(C)=C\COC(C)=O)C(C(=C)C(=O)O)C(O)C1C(=C)CO (centres undefined) | -3.05 | 
31 | Cc1cccc(Oc2cnc(=O)[nH]c2)c1 | -28.2 | 
32 | COc1ccc(/C=C\C(=O)O)c(O[C@@H]2O[C@H](CO)[C@@H](O)[C@H](O)[C@H]2O)c1 | 0.681 | 
33 | COC(=O)C1=CO[C@@H](O[C@@H]2O[C@H](CO)[C@@H](O)[C@H](O)[C@H]2O)C2C1C(=O)C[C@H]2C (some centres undefined) | 2.63 | 
34 | CC1=CC(=O)CC2C1(O)CCC(C)C21CC(c2ccoc2)OC1=O (centres undefined) | -0.573 | 
35 | Cc1cc(O)cc(O[C@@H]2O[C@H](CO)[C@@H](O)[C@H](O)[C@H]2O)c1 | -8.17 | 
36 | CCCCNc1ncc2c(-c3ccc(CN4CCN(C)CC4)cc3)cn(C3CCC(O)CC3)c2n1 (centres undefined) |  | 1300 nM (active)
37 | CN1C2CCC1CC(OC(=O)[C@H](CO)c1ccccc1)C2 (some centres undefined) | -25.3 | 
38 | C/C=C/c1ccc2c(c1)[C@@H](C)[C@H](c1ccc(O)cc1)O2 | 3.14 | 
39 | CC1C(OC(=O)c2ccccc2)C(O)C2C(C(=O)O)=COC(OC3OC(CO)C(O)C(O)C3O)C12 (centres undefined) | 4.34 | 

From PubChem BioAssay (NCATS)
